According to article PMC7862700, “An all-to-all approach to the identification of sequence-specific readers for epigenetic DNA modifications on cytosine”:

Tests used:
Test in all cases: DAPPL (digital affinity profiling via proximity ligation, sequencing); 10 mM Tris-HCl pH 7.5, 50 mM NaCl, 1 mM DTT, 4% glycerol, room temperature, 30 min; GST-TFs on glutathione beads, 16-mer random dsDNA library, 0.1% formaldehyde crosslink after washing; high values mean tight binding
Details in all cases: protein: recombinant; tags: N-terminal GST; dsDNA, one strand shown
[1] = target: T1, FLI1 (Homo sapiens, UniProt Q01543 1-452)
T1 sequence: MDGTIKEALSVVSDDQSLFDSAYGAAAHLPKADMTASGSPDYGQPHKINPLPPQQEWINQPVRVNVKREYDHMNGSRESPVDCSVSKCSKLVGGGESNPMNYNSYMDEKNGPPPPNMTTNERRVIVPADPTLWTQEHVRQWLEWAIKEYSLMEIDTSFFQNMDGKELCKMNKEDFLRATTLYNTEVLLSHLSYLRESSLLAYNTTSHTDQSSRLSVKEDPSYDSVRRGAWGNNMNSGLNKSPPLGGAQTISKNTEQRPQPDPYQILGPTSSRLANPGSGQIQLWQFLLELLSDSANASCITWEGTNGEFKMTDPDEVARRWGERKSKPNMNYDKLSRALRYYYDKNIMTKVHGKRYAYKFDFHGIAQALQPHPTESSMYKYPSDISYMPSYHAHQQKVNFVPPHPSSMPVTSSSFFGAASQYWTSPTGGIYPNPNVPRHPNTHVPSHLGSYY
Outline: (§1)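 Sequencing on an Illumina NextSeq500 followed washing, crosslinking with 0.1% formaldehyde, proximity ligation (BsaI/T4 ligase, 1 h, 37 °C) and PCR amplification of pools that had been incubated for 30 min at room temperature with 200 nmole of a random double-stranded 16-mer DNA library in Tris/NaCl/DTT/glycerol buffer. Each pool held DNA-barcoded human transcription factors, expressed in yeast as GST fusions and captured on glutathione beads, plus a tag-only sample. Binding signal is a hexamer's read frequency for a factor divided by its frequency in the tag-only sample.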

[2] = target: T2, ELK1 (Homo sapiens, UniProt P19419 1-428)
T2 sequence: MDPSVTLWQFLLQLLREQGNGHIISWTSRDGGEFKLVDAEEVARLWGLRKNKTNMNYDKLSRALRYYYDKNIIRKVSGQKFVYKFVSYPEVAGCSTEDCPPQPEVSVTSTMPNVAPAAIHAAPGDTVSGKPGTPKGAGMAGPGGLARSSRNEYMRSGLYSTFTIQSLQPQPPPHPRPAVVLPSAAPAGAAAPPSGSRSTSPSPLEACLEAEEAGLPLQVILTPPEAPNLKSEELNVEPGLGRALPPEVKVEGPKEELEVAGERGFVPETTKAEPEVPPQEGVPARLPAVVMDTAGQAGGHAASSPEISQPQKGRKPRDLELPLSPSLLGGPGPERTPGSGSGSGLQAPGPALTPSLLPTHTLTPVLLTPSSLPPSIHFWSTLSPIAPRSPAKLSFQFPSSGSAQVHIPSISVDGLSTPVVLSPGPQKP
Outline: as §1

[3] = target: T3, GABPA (Homo sapiens, UniProt Q06546 1-454)
T3 sequence: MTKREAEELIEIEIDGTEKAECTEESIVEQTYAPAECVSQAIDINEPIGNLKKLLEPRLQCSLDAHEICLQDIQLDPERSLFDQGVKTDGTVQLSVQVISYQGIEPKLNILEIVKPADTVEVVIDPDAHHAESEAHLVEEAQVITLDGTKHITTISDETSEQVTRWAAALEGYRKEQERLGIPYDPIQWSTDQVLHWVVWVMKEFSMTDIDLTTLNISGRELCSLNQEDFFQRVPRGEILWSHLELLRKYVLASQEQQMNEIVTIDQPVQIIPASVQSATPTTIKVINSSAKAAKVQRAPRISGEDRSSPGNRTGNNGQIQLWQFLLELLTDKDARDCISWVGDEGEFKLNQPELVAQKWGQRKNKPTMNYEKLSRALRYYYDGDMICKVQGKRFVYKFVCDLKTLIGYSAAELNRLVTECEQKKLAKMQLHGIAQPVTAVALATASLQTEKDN
Outline: as §1

[4] = target: T4, ERG (Homo sapiens, UniProt P11308 1-479)
T4 sequence: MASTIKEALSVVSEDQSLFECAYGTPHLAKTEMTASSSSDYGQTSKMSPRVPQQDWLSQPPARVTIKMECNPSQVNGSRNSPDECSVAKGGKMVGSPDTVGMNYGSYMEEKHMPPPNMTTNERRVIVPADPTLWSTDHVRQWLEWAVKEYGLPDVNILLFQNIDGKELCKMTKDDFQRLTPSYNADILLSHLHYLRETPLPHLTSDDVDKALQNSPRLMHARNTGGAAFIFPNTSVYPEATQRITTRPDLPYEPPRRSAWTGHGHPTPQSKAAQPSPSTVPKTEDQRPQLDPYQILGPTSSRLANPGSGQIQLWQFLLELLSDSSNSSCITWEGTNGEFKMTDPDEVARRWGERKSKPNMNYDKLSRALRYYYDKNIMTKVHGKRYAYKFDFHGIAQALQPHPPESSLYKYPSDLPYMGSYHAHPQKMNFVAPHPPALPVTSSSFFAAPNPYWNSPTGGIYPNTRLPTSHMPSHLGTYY
Outline: as §1

[5] = target: ELF1 (Homo sapiens, UniProt P32519 1-619)
ELF1, sequence (P32519 whole entry): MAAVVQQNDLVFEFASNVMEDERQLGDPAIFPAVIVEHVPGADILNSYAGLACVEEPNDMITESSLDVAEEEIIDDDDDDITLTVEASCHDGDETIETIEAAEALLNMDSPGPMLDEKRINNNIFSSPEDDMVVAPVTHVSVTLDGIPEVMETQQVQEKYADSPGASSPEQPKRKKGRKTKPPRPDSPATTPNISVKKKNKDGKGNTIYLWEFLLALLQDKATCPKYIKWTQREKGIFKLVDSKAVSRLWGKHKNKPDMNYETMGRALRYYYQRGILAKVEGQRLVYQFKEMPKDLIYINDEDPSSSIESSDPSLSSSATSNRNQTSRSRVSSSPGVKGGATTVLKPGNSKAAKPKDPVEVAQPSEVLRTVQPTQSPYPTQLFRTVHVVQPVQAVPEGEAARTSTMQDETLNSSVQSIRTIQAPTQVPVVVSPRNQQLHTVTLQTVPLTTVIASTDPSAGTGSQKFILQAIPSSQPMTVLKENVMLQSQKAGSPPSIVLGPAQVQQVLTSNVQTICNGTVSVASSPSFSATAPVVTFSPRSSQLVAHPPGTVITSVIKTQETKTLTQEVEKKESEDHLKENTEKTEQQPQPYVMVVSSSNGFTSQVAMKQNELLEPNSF
Outline: as §1

[6] = target: T5, EHF (Homo sapiens, UniProt Q9NZC4 1-300)
T5 sequence: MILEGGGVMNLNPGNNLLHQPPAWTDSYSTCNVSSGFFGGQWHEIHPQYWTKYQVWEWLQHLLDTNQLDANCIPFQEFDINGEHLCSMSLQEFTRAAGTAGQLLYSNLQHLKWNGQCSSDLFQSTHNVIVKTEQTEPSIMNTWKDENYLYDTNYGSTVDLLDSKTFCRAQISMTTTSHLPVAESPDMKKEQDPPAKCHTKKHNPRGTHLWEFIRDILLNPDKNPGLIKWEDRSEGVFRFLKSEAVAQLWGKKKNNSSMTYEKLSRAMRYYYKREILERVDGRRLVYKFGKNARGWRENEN
Outline: as §1

[7] = target: SPI1 (Homo sapiens, UniProt P17947 1-270)
Outline: as §1

[8] = target: SPIB (Homo sapiens, UniProt Q01892 1-262)
SPIB, sequence (Q01892 whole entry): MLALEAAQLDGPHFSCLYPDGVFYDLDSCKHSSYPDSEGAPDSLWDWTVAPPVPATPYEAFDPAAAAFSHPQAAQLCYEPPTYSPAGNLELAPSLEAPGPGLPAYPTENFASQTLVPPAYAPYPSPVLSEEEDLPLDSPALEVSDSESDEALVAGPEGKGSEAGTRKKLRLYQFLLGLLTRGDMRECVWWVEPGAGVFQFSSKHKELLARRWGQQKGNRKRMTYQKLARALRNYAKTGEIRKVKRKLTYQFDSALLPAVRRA
Outline: as §1

[9] = target: T6, ELK3 (Homo sapiens, UniProt P41970 1-407)
T6 sequence: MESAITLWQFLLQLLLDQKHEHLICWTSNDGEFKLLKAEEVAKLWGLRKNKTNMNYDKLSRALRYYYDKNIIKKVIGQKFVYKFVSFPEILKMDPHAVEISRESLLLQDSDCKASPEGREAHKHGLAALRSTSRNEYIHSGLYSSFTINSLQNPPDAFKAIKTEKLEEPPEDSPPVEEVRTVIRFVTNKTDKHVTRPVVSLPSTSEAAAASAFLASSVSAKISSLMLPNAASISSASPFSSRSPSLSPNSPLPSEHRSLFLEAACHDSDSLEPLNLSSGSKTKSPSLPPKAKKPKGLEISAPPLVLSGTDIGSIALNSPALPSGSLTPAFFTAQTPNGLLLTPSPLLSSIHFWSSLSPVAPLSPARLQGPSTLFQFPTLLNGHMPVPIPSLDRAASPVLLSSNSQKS
Outline: as §1

Sequence	binding signal [1]	binding signal [2]	binding signal [3]	binding signal [4]	binding signal [5]	binding signal [6]	binding signal [7]	binding signal [8]	binding signal [9]
TTGAAA	1.22 fold enrichment (6-mer frequency, TF over GST control)	1.25 fold enrichment (6-mer frequency, TF over GST control)	1.11 fold enrichment (6-mer frequency, TF over GST control)	1.09 fold enrichment (6-mer frequency, TF over GST control)	1.23 fold enrichment (6-mer frequency, TF over GST control)	1.23 fold enrichment (6-mer frequency, TF over GST control)	1.18 fold enrichment (6-mer frequency, TF over GST control)	1.1 fold enrichment (6-mer frequency, TF over GST control)	1.09 fold enrichment (6-mer frequency, TF over GST control)
CTGATT	1.18 fold enrichment (6-mer frequency, TF over GST control)	1.21 fold enrichment (6-mer frequency, TF over GST control)	1.14 fold enrichment (6-mer frequency, TF over GST control)	1.2 fold enrichment (6-mer frequency, TF over GST control)	1.22 fold enrichment (6-mer frequency, TF over GST control)	1.22 fold enrichment (6-mer frequency, TF over GST control)	1.09 fold enrichment (6-mer frequency, TF over GST control)	1.21 fold enrichment (6-mer frequency, TF over GST control)	1.21 fold enrichment (6-mer frequency, TF over GST control)
ACGCCT	1.16 fold enrichment (6-mer frequency, TF over GST control)	1.24 fold enrichment (6-mer frequency, TF over GST control)	1.21 fold enrichment (6-mer frequency, TF over GST control)	1.2 fold enrichment (6-mer frequency, TF over GST control)	1.29 fold enrichment (6-mer frequency, TF over GST control)	1.12 fold enrichment (6-mer frequency, TF over GST control)	1.14 fold enrichment (6-mer frequency, TF over GST control)	1.2 fold enrichment (6-mer frequency, TF over GST control)	1.21 fold enrichment (6-mer frequency, TF over GST control)
CTCTGT	1.5 fold enrichment (6-mer frequency, TF over GST control)	1.39 fold enrichment (6-mer frequency, TF over GST control)	1.33 fold enrichment (6-mer frequency, TF over GST control)	1.29 fold enrichment (6-mer frequency, TF over GST control)	1.5 fold enrichment (6-mer frequency, TF over GST control)	1.44 fold enrichment (6-mer frequency, TF over GST control)	1.34 fold enrichment (6-mer frequency, TF over GST control)	1.36 fold enrichment (6-mer frequency, TF over GST control)	1.19 fold enrichment (6-mer frequency, TF over GST control)
TCTTCT	1.3 fold enrichment (6-mer frequency, TF over GST control)	1.29 fold enrichment (6-mer frequency, TF over GST control)	1.21 fold enrichment (6-mer frequency, TF over GST control)	1.23 fold enrichment (6-mer frequency, TF over GST control)	1.25 fold enrichment (6-mer frequency, TF over GST control)	1.14 fold enrichment (6-mer frequency, TF over GST control)	1.22 fold enrichment (6-mer frequency, TF over GST control)	1.19 fold enrichment (6-mer frequency, TF over GST control)	1.25 fold enrichment (6-mer frequency, TF over GST control)
ACATCC	2.58 fold enrichment (6-mer frequency, TF over GST control)	2.73 fold enrichment (6-mer frequency, TF over GST control)	2.39 fold enrichment (6-mer frequency, TF over GST control)	3.08 fold enrichment (6-mer frequency, TF over GST control)	2.35 fold enrichment (6-mer frequency, TF over GST control)	2.7 fold enrichment (6-mer frequency, TF over GST control)	2.5 fold enrichment (6-mer frequency, TF over GST control)	2.69 fold enrichment (6-mer frequency, TF over GST control)	2.98 fold enrichment (6-mer frequency, TF over GST control)
TTCAAG	1.22 fold enrichment (6-mer frequency, TF over GST control)	1.22 fold enrichment (6-mer frequency, TF over GST control)	1.25 fold enrichment (6-mer frequency, TF over GST control)	1.24 fold enrichment (6-mer frequency, TF over GST control)	1.28 fold enrichment (6-mer frequency, TF over GST control)	1.3 fold enrichment (6-mer frequency, TF over GST control)	1.2 fold enrichment (6-mer frequency, TF over GST control)	1.29 fold enrichment (6-mer frequency, TF over GST control)	1.22 fold enrichment (6-mer frequency, TF over GST control)
GTTGCT	1.34 fold enrichment (6-mer frequency, TF over GST control)	1.26 fold enrichment (6-mer frequency, TF over GST control)	1.25 fold enrichment (6-mer frequency, TF over GST control)	1.3 fold enrichment (6-mer frequency, TF over GST control)	1.31 fold enrichment (6-mer frequency, TF over GST control)	1.35 fold enrichment (6-mer frequency, TF over GST control)	1.34 fold enrichment (6-mer frequency, TF over GST control)	1.28 fold enrichment (6-mer frequency, TF over GST control)	1.25 fold enrichment (6-mer frequency, TF over GST control)
